Laboratory results reported in PubChem BioAssay AID1961 (Sanford-Burnham Center for Chemical Genomics, 2009).
Several values for one entry are separate records, joined by “and”; a condition that tells them apart may be missing. Identical values can stand only once. Among all 290,000 compounds or so, about 140 (0.048%) were called active.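 How the source made its calls: active means activation above 40% with more than 50 cells counted in the well; inconclusive means wells holding fewer than 50 cells, flagged as toxic or sparse; inactive means the rest.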 Only a selection was taken, and actives are over-represented in it overall.

Experiments:
[1] = selective activators of receptor GPR55 – imaging, U2OS cells, beta-arrestin-GFP redistribution, primary screen (AID 1961); settings: measured here: cytotoxicity, cells analyzed, at 10 µM;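 further: U2OS osteosarcoma cells stably expressing GPR55 and beta-arrestin-GFP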;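 on activation: plate controls were DMSO negative control for no effect and LPI positive control for full effect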
[2] = molecular target: G-protein coupled receptor 55 (Homo sapiens) (UniProt Q9Y2T6); test: as above; settings: at 10 µM, stronger effect = higher value
Sequence of G-protein coupled receptor 55 (Homo sapiens) (Q9Y2T6 whole entry, looked up): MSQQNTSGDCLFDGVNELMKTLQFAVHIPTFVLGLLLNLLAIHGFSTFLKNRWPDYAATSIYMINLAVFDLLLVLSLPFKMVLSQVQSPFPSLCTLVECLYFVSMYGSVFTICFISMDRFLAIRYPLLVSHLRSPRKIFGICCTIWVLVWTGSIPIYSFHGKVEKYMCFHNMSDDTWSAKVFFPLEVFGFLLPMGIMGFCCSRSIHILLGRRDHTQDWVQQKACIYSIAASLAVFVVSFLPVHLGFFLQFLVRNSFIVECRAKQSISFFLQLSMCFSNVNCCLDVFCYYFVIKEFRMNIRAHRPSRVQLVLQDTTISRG

Row | SMILES | cell count [1] | activation [2]
1 | O=[N+]([O-])c1ccc(/C=C/C2=NN(c3ccccc3)C(c3ccco3)C2)cc1 (stereo unspecified) | 311 cells | 120% (active)
2 | CCOc1ccc2nc(Cl)sc2c1 | 247 cells | -0.1% (inactive)
3 | CN(C)c1ccnc(Nc2ccccc2)c1C#N | 373 cells | 0.3% (inactive)
4 | O=C(NCc1ccc(F)cc1)C(=O)NCC1OCCCN1S(=O)(=O)c1cccs1 (stereo unspecified) | 348 cells | -0.1% (inactive)
5 | CCOc1ccc(S(=O)(=O)Nc2ccc(C(=O)N3CCCC3)cc2)cc1C(N)=O | 319 cells | 0% (inactive)
6 | Cn1c(=O)c(C(=O)COC(=O)c2cc(-c3ccco3)nc3ccccc23)c(N)n(CC2CC2)c1=O | 375 cells | 59.6% (active)
7 | Cc1ccc(S(=O)(=O)NC2=C(N3CCN(c4ccccc4F)CC3)C(=O)c3ccccc3C2=O)cc1 | 421 cells | -0.1% (inactive)
8 | Cn1c(SCC(=O)NNC(=O)Nc2ccc(Cl)cc2)nnc1-c1ccccc1 | 332 cells | -0.1% (inactive)
9 | Cc1c(Cl)c(=O)oc2cc(OCC(=O)NCc3cccs3)ccc12 | 357 cells | 0% (inactive)
10 | COc1cccc(NS(=O)(=O)c2ccc3c(c2)NC(=O)C(C)C(=O)N3)c1 (stereo unspecified) | 385 cells | -0.1% (inactive)
11 | Nc1c(-c2ccccc2)c(CSc2nc3ccccc3[nH]2)nn1-c1ccc(C(=O)O)cc1 | 311 cells | -0.2% (inactive)
12 | CS(=O)(=O)N(CC(=O)NCCc1ccccc1)C1CCCCC1 | 388 cells | -0.1% (inactive)
13 | CCOc1ccc2nc(SCC(=O)N3c4ccccc4Sc4ccccc43)sc2c1 | 319 cells | 16.7% (inactive)
14 | Cc1ccccc1OCc1n(CC(=O)OC2CC(C)CCC2C(C)C)c2ccccc2[n+]1C (stereo unspecified) | 276 cells and 236 cells | 68% (active)
15 | COCc1[nH]c(=S)[nH]c(=O)c1C | 339 cells | -0.1% (inactive)
16 | COc1cc(/C=C/c2cc(OC(C)=O)c3ccccc3n2)c(OC(C)=O)c([N+](=O)[O-])c1 | 366 cells | 0.2% (inactive)
17 | O=C(Cn1nc(-c2ccco2)ccc1=O)Nc1cc(C(F)(F)F)ccc1Cl | 369 cells | -0.1% (inactive)
18 | CC(=O)Nc1cccc(/C(C)=N/NC(=O)c2cccs2)c1 | 330 cells | -0.4% (inactive)
19 | CC1CCC(C(C)C)C(OC(=O)Cn2c(-c3ccc(F)cc3)[n+](C)c3ccccc32)C1 (stereo unspecified) | 272 cells | 0.6% (inactive)
20 | COc1cc2c3nnc(-c4ccc(F)cc4)c-3cn(Cc3ccccc3F)c2cc1OC | 274 cells | 76.7% (active)
21 | Cc1ccc2c(C)c(C(=O)N3CCN(Cc4ccc5c(c4)OCO5)CC3)oc2c1C | 372 cells | -0.1% (inactive)

Row | SMILES | cell count [1] | activation [2]
22 | COc1ccccc1P(=O)(c1ccccc1)c1ccc([N+](=O)[O-])cc1 (stereo unspecified) | 384 cells | 0.2% (inactive)
23 | CC(C)(C)NC(=O)CSc1nncn1NCc1c(Cl)cccc1Cl | 294 cells | -0.2% (inactive)
24 | COc1ccc(OC)c(C2=Nn3c(nnc3-c3cccc(OC(C)C)c3)SC2)c1 | 301 cells | -0.2% (inactive)
25 | Cc1nnc(SC(C)C)n(N)c1=O | 256 cells | -1.1% (inactive)
26 | O=C(COC(=O)/C=C/c1cccc(Cl)c1)NCCc1ccc(Cl)cc1Cl | 315 cells | 0% (inactive)
27 | FC(F)(F)c1cc(C(F)(F)F)c2ccc(N/N=C/c3cccc(Cl)c3)nc2n1 | 390 cells | 59.1% (active)
28 | CCCCCCCCCCOC(=O)Cn1c(COc2ccccc2OC)[n+](C)c2ccccc21 | 361 cells | 32.1% (inactive)
29 | Cc1cccc(CC(=O)N2CCOCC2)c1 | 411 cells | 1.4% (inactive)
30 | CCOC(=O)C(CSCC(=O)c1ccc(Cl)cc1Cl)NC(=O)OC(C)(C)C (stereo unspecified) | 359 cells | -0.1% (inactive)
31 | O=C(C1=C[C@H](c2ccc(C(F)(F)F)cc2)C[C@H](OCc2ccc(CO)cc2)O1)N1CCOCC1 | 338 cells | 0.1% (inactive)
32 | CCCc1nnc2n1N=C(c1ccc(C)cc1)CS2 | 336 cells | -0.1% (inactive)
33 | COc1ccc(NC(=O)NC2CCCCCCC2)c(OC)c1 | 240 cells | -0.1% (inactive)
34 | CCOc1ccc(OCCOCCN2CCOCC2)cc1 | 322 cells | -0.1% (inactive)
35 | Cc1nn2c(N3CCCC3)c3c(nc2c1-c1ccccc1)CCC3 | 363 cells | 0% (inactive)
36 | CCCCc1ccc(C2C(C#N)=C(N)SC(N)=C2C#N)s1 | 340 cells | 0.2% (inactive)
37 | Cc1ccc(C)c(CN2C(=O)c3ccccc3S(=O)(=O)c3ccc(C(=O)N4CCN(C)CC4)cc32)c1 | 338 cells | -0.2% (inactive)
38 | Cc1nn(C)c(C)c1CNC(=O)c1cc2n(n1)C(C(F)(F)F)CC(c1cccs1)N2 (stereo unspecified) | 389 cells | 0.1% (inactive)
39 | Cc1ccc(NC(=O)CS(=O)CC(=O)NC23CC4CC(CC(C4)C2)C3)cc1 (stereo unspecified) | 322 cells | 0% (inactive)
40 | COc1ccc2cc(CCNC(=O)C3CCCC3)c(=O)[nH]c2c1 | 307 cells | -0.1% (inactive)
41 | O=C(NCCN1CCOCC1)c1cc(-c2ccco2)on1 | 315 cells | -0.1% (inactive)
42 | CSc1cccc(N/C(=N/S(=O)(=O)c2ccccc2)NN)c1 | 310 cells | 0.6% (inactive)

Row | SMILES | cell count [1] | activation [2]
43 | O=C(NCCN1CCN(C(=O)c2ccc(F)cc2)CC1)c1ccc(F)cc1 | 452 cells | 0.2% (inactive)
44 | COc1ccccc1NC(=O)CSCc1ccc([N+](=O)[O-])cc1 | 415 cells | -0.1% (inactive)
45 | Cc1ccc(SC[C@H](CC(C)C)N2CCN(CCc3ccccc3)CCC2=O)cc1 | 305 cells | 193% (active)
46 | COc1cc2c3nnc(-c4ccc(F)cc4)c-3cn(Cc3ccc(F)cc3)c2cc1OC | 348 cells | 16.9% (inactive)
47 | COc1ccc(C(=O)NCC(=O)N/N=C/c2cccnc2)cc1OC | 322 cells | -0.2% (inactive)
48 | Cc1cccc(OCc2n(CC(=O)OC3CC(C)CCC3C(C)C)c3ccccc3[n+]2C)c1 (stereo unspecified) | 339 cells | 81.2% (active)
49 | CC1CCC(C(C)C)C(OC(=O)Cn2c(-c3ccccc3)[n+](C)c3ccccc32)C1 (stereo unspecified) | 252 cells and 322 cells | -0.3% (inactive)
50 | CC(C)(C)C1=CC=C(C(C)(C)C)C(=O)C1=O | 365 cells | 24.1% (inactive)
51 | Cc1cccc2nc(COc3ccc(Cl)c4cccnc34)cn12 | 263 cells | 80.9% (active)
52 | COc1ccc(Nc2ncc3c(n2)CC(c2ccccc2)CC3=O)cc1 (stereo unspecified) | 306 cells | -0.1% (inactive)
53 | CCOC(=O)Cn1c(CN2CCN(C(c3ccccc3)c3ccccc3)CC2)nc2c1c(=O)n(C)c(=O)n2C | 284 cells | 0.3% (inactive)
54 | CC(C)(C)C1=CC(=O)C(=O)C(C(C)(C)C)=C1 | 346 cells | 138% (active)
55 | Cc1nnnn1/C(=C\c1ccccc1)C(=O)OCC(=O)NC(C)(C)C | 301 cells | -0.3% (inactive)
56 | CN1/C(=C\C(=S)NC(=O)c2ccccc2Cl)C(C)(C)c2ccccc21 | 357 cells | -0.2% (inactive)
57 | COc1ccccc1NS(=O)(=O)c1cc([N+](=O)[O-])ccc1N/N=C/c1sc(N2CCOCC2)nc1-c1ccccc1 | 331 cells | 48.8% (active)
58 | c1ccc(-c2noc(CN3CCOCC3)n2)cc1 | 407 cells | 0.2% (inactive)
59 | c1ccc(-c2cnn3c(-c4ccccc4)c(-c4ccccc4)nc3n2)cc1 | 310 cells | 42.5% (active)
60 | CCOC(=O)CCS(=O)(=O)c1nc(-c2ccccc2)cc(C(F)(F)F)n1 | 310 cells | 14.3% (inactive)
61 | COc1ccccc1C(=O)NC(=S)/C=C1/N(C)c2ccccc2C1(C)C | 278 cells | 91% (active)
62 | CC(C)N1CCC(NC(=O)Nc2ccc3c(c2)OCO3)CC1 | 361 cells | 0.1% (inactive)
63 | CC1(C)CC(NC(=O)c2c(N)no[n+]2[O-])CC(C)(C)N1 | 241 cells | -0.3% (inactive)

Row | SMILES | cell count [1] | activation [2]
64 | CC1CCC(C(C)C)C(OC(=O)Cn2c(-c3ccc(Br)cc3)[n+](C)c3ccccc32)C1 (stereo unspecified) | 411 cells and 208 cells | 103% (active) and 106% (active)
65 | COc1ccccc1Cc1noc(COc2cccc(C)c2C)n1 | 384 cells | -0.1% (inactive)
66 | Cc1ccc(C)c2nc3sc(C(=O)N4CCCc5ccccc54)c(N)c3cc12 | 369 cells | 0.3% (inactive)
67 | CCN(CC)C(=O)CSc1nnc(-c2ccccc2)n1-c1ccccc1 | 281 cells | 0.2% (inactive)
68 | CCc1ccccc1NC(=O)c1ccc(-c2csc(C)n2)cc1 | 398 cells | -0.1% (inactive)
69 | CCOc1ccc(C=NCC(O)c2ccccc2)cc1 (stereo unspecified) | 365 cells | -0.1% (inactive)
70 | COc1ccc(Cl)cc1NC(=O)CSc1nnc(COc2ccccc2)n1C | 350 cells | 0.2% (inactive)
71 | O=C(NOC(=O)c1cc(Br)ccc1Cl)c1cccs1 | 347 cells | -0.1% (inactive)
72 | CC(NC(=O)Cn1nc(C(F)(F)F)c2c1CCC2)c1ccccc1 (stereo unspecified) | 371 cells | -0.2% (inactive)
73 | Cc1ccc(N(CC(=O)NC2CCCC2)C(=O)Cn2nnc(-c3ccccc3F)n2)cc1 | 388 cells | 0% (inactive)
74 | COc1ccccc1N1CCN(C2CCN(C(=O)COc3ccccc3)CC2)CC1 | 401 cells | -0.1% (inactive)
75 | CC1=NNC(=O)/C1=C\c1cn(-c2ccccc2)nc1-c1ccc(F)cc1 | 406 cells | 2.4% (inactive)
76 | CC(C)N1CCN(Cc2ccc(C#CC(C)(C)O)s2)CC1CCO (stereo unspecified) | 368 cells | 0.3% (inactive)
77 | CC(=O)N1CC=C2C(C#N)=C(N)C(C#N)(C#N)C(C)C2C1 (stereo unspecified) | 315 cells | -0.2% (inactive)
78 | Cc1ccc2oc(=O)cc(CN3CCN(Cc4ccccc4)CC3)c2c1 | 335 cells | 0% (inactive)
79 | CC(C)OCCCNC(=O)Cc1ccc(F)cc1 | 376 cells | -0.2% (inactive)
80 | CCOCCCNc1nc2c(C)cccn2c(=O)c1/C=C1\SC(=S)N(C(C)CC)C1=O (stereo unspecified) | 390 cells | 69.7% (active)
81 | Cc1ccc(NC(=S)Nc2ccc(S(=O)(=O)Nc3ncccn3)cc2)c(C)c1 | 327 cells | -0.2% (inactive)
82 | CC(C)c1ccc(/C=C/C(=O)NC2=NCCS2)cc1 | 384 cells | 0% (inactive)
83 | CC(C)OCC(O)Cn1c(N2CCCC2)nc2c1c(=O)[nH]c(=O)n2C (stereo unspecified) | 350 cells | -0.2% (inactive)
